Results as given in publication PMC5540273 (PLoS ONE, 2017).

What was measured:
Conditions in all cases: concentration: 1 μM, replicates: in singlicate; n = 1
HPK1 = tested on: HPK1
HUNK = tested on: HUNK
ICK = tested on: ICK
IGF1R = tested on: IGF1R
IKK-alpha = tested on: T1, IKK-alpha
T1 construct: gene CHUK

IKK-beta = tested on: T2, IKK-beta
T2 construct: gene IKBKB

IKK-epsilon = tested on: T3, IKK-epsilon
T3 construct: gene IKBKE

INSRR = tested on: INSRR
INSR = tested on: INSR
IRAK1 = tested on: IRAK1
IRAK3 = tested on: IRAK3
IRAK4 = tested on: IRAK4
ITK = tested on: ITK
[1] = tested on: JAK1(JH1domain-catalytic)
[2] = tested on: JAK1(JH2domain-pseudokinase)
[3] = tested on: JAK2(JH1domain-catalytic)
[4] = tested on: JAK3(JH1domain-catalytic)
JNK1 = tested on: T4, JNK1
T4 construct: gene MAPK8

JNK2 = tested on: T5, JNK2
T5 construct: gene MAPK9

JNK3 = tested on: T6, JNK3
T6 construct: gene MAPK10
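Note: KINOMEscan kinase panel screen.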

Row | SMILES | %Inh (HPK1) | %Inh (HUNK) | %Inh (ICK) | %Inh (IGF1R) | %Inh (IKK-alpha) | %Inh (IKK-beta) | %Inh (IKK-epsilon) | %Inh (INSRR) | %Inh (INSR) | %Inh (IRAK1) | %Inh (IRAK3) | %Inh (IRAK4) | %Inh (ITK) | %Inh [1] | %Inh [2] | %Inh [3] | %Inh [4] | %Inh (JNK1) | %Inh (JNK2) | %Inh (JNK3)
1 | O=C(c1ccc(-c2cc(-c3c[nH]nc3-c3ccccn3)ccn2)cc1)N1CCOCC1 [GW812171] | 0% | 33% | 0% | 0% | 46% | 0% | 0% | 0% | 21% | 14% | 0% | 0% | 5% | 0% | 48% | 37% | 0% | 30% | 19% | 2%
2 | Fc1ccc(-c2ncn(CCCN3CCOCC3)c2-c2ccccn2)cc1 [SB-211742] | 11% | 54% | 0% | 0% | 0% | 0% | 0% | 0% | 0% | 0% | 1% | 0% | 0% | 0% | 0% | 0% | 0% | 20% | 0% | 0%
3 | CCCCCc1nc2c(N)ncnc2n1CCCCC [SKF-97255] | 4% | 26% | 0% | 0% | 0% | 0% | 0% | 0% | 0% | 0% | 0% | 0% | 0% | 0% | 35% | 33% | 0% | 0% | 0% | 0%
4 | COc1ccc(CNC(=O)NC2CCN(c3ccnc(Nc4ccc(OC)cc4)n3)C2)cc1 (stereo not shown) [GSK1379727] | 38% | 0% | 0% | 0% | 20% | 10% | 12% | 0% | 0% | 28% | 13% | 4% | 7% | 16% | 0% | 20% | 0% | 32% | 19% | 9%
5 | Cc1nnc(-c2ccc3ncc(-c4ccc(S(C)=O)cc4)n3c2)o1 (stereo not shown) | 0% | 0% | 22% | 0% | 15% | 21% | 0% | 0% | 2% | 7% | 23% | 15% | 7% | 11% | 0% | 0% | 0% | 22% | 18% | 24%
6 | Cc1ccc(C(=O)NCC(N)=O)cc1-n1c(C)cc(OCc2ccc(F)cc2F)c(Br)c1=O | 0% | 0% | 0% | 5% | 0% | 0% | 0% | 0% | 0% | 0% | 15% | 0% | 22% | 0% | 49% | 0% | 4% | 0% | 0% | 0%
7 | CCc1ccnc(/C=C/c2n[nH]c3cc(Sc4ccccc4C(=O)NC)ccc23)c1 | 30% | 0% | 0% | 0% | 8% | 4% | 14% | 0% | 0% | 8% | 32% | 5% | 1% | 0% | 0% | 0% | 0% | 0% | 3% | 0%
8 | COc1ccc(Nc2nccc(N3CCC(NC(=O)Nc4cc(C)ccc4C)C3)n2)cc1 (stereo not shown) [GSK1379741] | 36% | 0% | 13% | 0% | 0% | 21% | 0% | 0% | 0% | 18% | 19% | 16% | 10% | 23% | 0% | 0% | 0% | 24% | 0% | 5%
